# The source made the active and inactive calls. A call without a number means that no potency is given here. Calls come from the whole dose curve; as a rule, active = well fitted curve in the direction sought with a large enough effect; inconclusive = small, poorly fitted or top-dose-only effect, or effect the other way, or another doubt; inactive = no such curve, though single readings can be large or run the other way.
# Experiment: Secondary Assay for lipid storage modulators: AML12 cell LDSA assay for probe SAR
# Details: AML12 lipid droplet accumulation, BODIPY 493/503 imaging, oleate; series mostly up to 46.1 µM
# Text: NIH Molecular Libraries Probe Production Centers Network [MLPCN] NIH Chemical Genomics Center [NCGC] MLPCN Grant: 1 R03 MH085686-01 Assay Submitter (PI): Beller, Mathias; Max-Planck-Institut fur Biophysikalische Chemie NCGC Assay Overview: Storing lipids as a reservoir for energy or the anabolism of elementary metabolites is a common feature of probably all cells and is conserved from bacteria to humans. The universal cellular lipid storage organelle is the so-called lipid storage droplet (LD). Although ubiquitous, LDs share a simple structure composed of a hydrophobic core that harbors the storage lipids, which is shielded by a droplet-specific phospholipid monolayer to which proteins are attached. The current model of LD biogenesis involves an incorporation of the lipid core into the membrane leaflets of the endoplasmic reticulum (ER) followed by a subsequent budding-like maturation of a LD, which ultimately pinches off. Once released, LD volume can increase by localized lipogenesis or fusion of existing droplet. Storage lipids are re-mobilized enzymatically by lipase activity. Lipase regulation in the adipocyte is heavily studied and involves multiple components including catecholamine signaling, the LD-associated proteins Perilipin and comparative gene identification (CGI-58) and at least two lipases named hormone sensitive lipase (HSL) and adipocyte triglyceride lipase (ATGL). LD regulation outside of the adipocyte is poorly understood and only few components are known. However, there is an urgent need to learn more about ectopic fat depots as mislocalized storage of lipids, for example in the liver or muscle, is an eminent health problem associated with insulin resistance or the metabolic syndrome.
# NCGC Assay Protocol Summary: The assay was performed with AML12 cells, using an oleic acid feeding protocol similar to the S3 assay. We dispensed 4 uL of cells to give 700 cells/well into Greiner bio-one 1,536-well plates (black walled, clear bottom). Triacsin C (Sigma-Aldrich T-4540), an inhibitor of long-chain fatty acyl CoA synthetase that blocks synthesis of triglycerides, was used as a positive control for lipid under-storage using a final concentration of 20 uM. The orexin antagonist, SB408124 - previously identified to stimulate lipid over-storage, was used as a positive control for lipid over-storage using a final concentration of 20 uM. A total of 23 nL of compound solution of different concentrations were transferred to the assay plates using a Kalypsys pin tool equipped with a 1,536-pin array containing 10-nL slotted pins (FP1S10, 0.457-mm diameter, 50.8 mm long; V&P Scientific). One microliter of oleic acid was added (400 uM final concentration), and the plate was lidded with stainless steel rubber gasket lined lids containing pinholes. After 18-24 h incubation at […] and 95% humidity, 4 uL of the dyes BODIPY 493/503 (Molecular Probes) and the Cell Tracker Red CMTPX dye (Molecular Probes) were added to the wells to stain lipid droplets and enumerate cell number, respectively. Fluorescence was detected by excitation of the fluorophores with a 488-nm laser on an Acumen Explorer (TTP Lab Tech). The total intensity in channel 2 (500-530 nm) reflected lipid droplet accumulation. Cells were detected using channel 3 (575-640 nm) with 5-um width and 100-um depth filters. The ratio of the number of objects in PMT channel 2 over the number of objects in PMT channel 3 was also calculated. Percent activity was computed relative to an internal control (100% inhibited lipid droplet deposition due to the presence of 20 uM Triacsin C), which was added to 32 wells/plate.
row,Structure (SMILES),Potency
1,Cc1ccc(-c2cnc(SCC(=O)Nc3nccs3)n2Cc2ccco2)cc1,inactive
2,CCOc1ccc(NC(=O)NC2(C(=O)N3CCCCC3)CCCCC2)cc1,inactive
3,CC(C)(C)n1ncc2c(=O)n(Cc3ccc(-c4ccccc4C#N)cc3)cnc21,inactive
4,CCOC(=O)C1CCN(C(=O)C(C)(C)NC(=O)Nc2ccc(N)cc2)CC1,inactive
5,COc1ccc(-c2cnc(SCC(=O)Nc3nc(C)cs3)n2-c2ccccc2)cc1,inactive
6,COc1ccc(Cl)cc1NC(=S)N1CCN(c2ccc(F)cc2)CC1,inactive
7,CC(C)(C)OC(=O)NCCOCCOCCOc1ccc(-n2ncc3c2CCCC3NC(=O)c2ccccn2)cc1 (stereo not given),inactive
8,Cc1ccc(CC(=O)Nc2nc(-c3cccs3)cs2)cc1,inactive
9,Cc1ccc(-c2cnc(SCC(=O)Nc3nc(C)cs3)n2Cc2ccco2)cc1,inactive
10,COc1ccccc1NC(=S)N1CCN(c2cc(Cl)ccc2C)CC1,inactive
11,COc1ccc(CCNC(=O)c2cc3sc(C)cc3n2C)cc1OC,inactive
12,COc1cccc(-n2ncc3c2CCCC3NC(=O)c2ccccn2)c1 (stereo not given),0.0445 µM [inconclusive] (active)
13,CCOC(=O)C1CCN(C(=O)C(C)(C)NC(=O)Nc2ccc3ccccc3c2)CC1,inactive
14,O=C(NC1CCCc2c1cnn2-c1ccc(F)cc1F)c1cccc(F)c1F (stereo not given),inactive
15,O=C(CSc1nnc(NCc2ccccc2)s1)Nc1nc(-c2ccc(F)c(F)c2)cs1,inactive
16,Cc1ccc(C)c(-c2csc(NC(=O)CSc3nnc(Nc4ccc(OC(F)(F)F)cc4)s3)n2)c1,inactive
17,COc1ccc(-c2cnc(SCC(=O)Nc3nc(C)cs3)n2Cc2ccco2)cc1,inactive
18,O=C(NC1CCCc2c1cnn2-c1cc(F)cc(F)c1)c1cccc2nccnc12 (stereo not given),inactive
19,O=C(NC1CCCc2c1cnn2-c1ccc(F)cc1F)c1ccn[nH]1 (stereo not given),inactive
20,CCOC(=O)C1CCN(C(=O)C(C)(C)NC(=O)Nc2ccc3sccc3c2)CC1,inactive

row,Structure (SMILES),Potency
1,CCn1c(-c2ccc(C)cc2)cnc1SCC(=O)Nc1nc(C)cs1,inactive
2,COc1ccc(NC(=S)N2CCN(c3cccc(Cl)c3)CC2)c(OC)c1,inactive
3,COc1ccc(Cl)cc1NC(=S)N1CCN(c2ccccc2)CC1,inactive
4,Cc1sc(NC(=O)Cc2cccs2)nc1-c1ccccc1,inactive
5,O=C(Cc1cccs1)Nc1nc(-c2ccc3c(c2)CCC3)cs1,inactive
6,O=C(Nc1cccc2nn(-c3ccc(F)cc3)cc12)c1ccccn1,inactive
7,CCn1c(C(=O)NCCc2ccc(OC)c(OC)c2)cc2sccc21,inactive
8,COc1ccc(CCNC(=O)c2cc3sccc3n2Cc2ccc(Cl)cc2)cc1OC,0.0307 µM (active)
9,CCOC(=O)C1CCN(C(=O)C(C)(C)NC(=O)Nc2cccc(C(=O)OC)c2)CC1,inactive
10,O=C(Cc1cccs1)Nc1nc(-c2ccncc2)cs1,inactive
11,CCOC(=O)C1CCN(C(=O)C(C)(C)NC(=O)Nc2cccc(-c3csc(C)n3)c2)CC1,inactive
12,O=C(NC1CCCc2c1cnn2-c1ccc(F)cc1F)c1cccs1 (stereo not given),inactive
13,O=C(NC1CCCc2c1cnn2-c1ccc(F)cc1F)c1ccncc1 (stereo not given),inactive
14,CCOc1ccc(CCNC(=O)c2cc3sccc3n2C)cc1OCC,inactive
15,CCOC(=O)C1CCN(C(=O)C(C)(C)NC(=O)Nc2ccc(OC)c(Cl)c2)CC1,inactive
16,O=C(NC1CCCc2c1cnn2-c1ccccc1F)c1ccc2ncccc2c1 (stereo not given),inactive
17,O=C(NC1CCCc2c1cnn2-c1ccc(F)cc1F)c1ccccc1 (stereo not given),inactive
18,CC1=C(C(=O)NC2CCCc3c2cnn3-c2ccc(F)cc2F)OCCO1 (stereo not given),inactive
19,O=C(NC1CCCc2c1cnn2-c1ccc(F)cc1F)c1cnsn1 (stereo not given),inactive
20,COCCn1c(-c2ccc(C)cc2)cnc1SCC(=O)Nc1nc(C)cs1,inactive

# From PubChem BioAssay AID504434 (National Center for Advancing Translational Sciences (NCATS), 2011)
